Results as given in PubChem BioAssay AID720650 (Broad Institute, 2013).
Unmarked numbers belong to inactive results. Calls of active or inactive are those of the source. The rule behind the calls is not given here.

Assay: Biochemical counterscreen for C difficile toxins, absence of UDPG, inhibitor dose response (AID 720650)
Conditions: series mostly up to 19.5 µM

SMILES	AC50
CCCCN(C)c1c(C)nc2ccc(C(=O)NCc3cccs3)cn12	20.4 µM (active)
COC(=O)C[C@@H]1CC[C@@H]2[C@H](COC[C@H](O)CN2C(=O)Nc2ccccc2OC)O1	inactive
O=C(NNc1ccc(-c2csnn2)cc1)c1cc(Cl)cc(Cl)c1	< 0.16 µM (active)
CC(=O)Nc1n[nH]c(=S)s1	> 39 µM
CCCNC(=O)C1CC(=O)N(c2ccc(OCC)cc2)C1 (stereo unspecified)	inactive
CCOc1ccccc1-n1c(C)nc2cc(C(=O)O)ccc21	inactive
COc1cc(/C=C/c2sc3ccccc3[n+]2CCCS(=O)(=O)[O-])ccc1O	inactive
CC(C)NC(=O)N1CC[C@@H]2[C@@H](CO)N(C)c3ccc(-c4ccc(F)cc4)cc3[C@@H]21	4.11 µM (active)
O=C1Cc2cc(S(=O)(=O)NCc3ccccc3Cl)cc3c2N1CCC3	inactive
COc1ccc(CNC(=O)c2cc3c(s2)CN(Cc2ccccc2)C3)cc1	inactive
Cc1ccc(N/N=C/c2c(O)n(-c3ccccc3)c(=O)[nH]c2=O)cc1	0.875 µM (active)
Cc1c(-n2c(O)c(C3=c4ccccc4=NC3=O)sc2=S)c(=O)n(-c2ccccc2)n1C	inactive
COc1cc(/C=C/C(=O)OCC(=O)c2ccc[nH]2)ccc1O	inactive
COc1ccc(NS(=O)(=O)c2cc(N=Nc3c(O)[nH]c(=O)[nH]c3=O)ccc2Cl)cc1	inactive
COc1ccccc1/C=C/c1onc(C)c1S(=O)(=O)N1CCC(C(=O)NC2CCCCCC2)CC1	inactive
Cc1ccccc1S(=O)(=O)N1CCCc2nc(C)c(C)cc21	> 39 µM
CCc1ccccc1NC(=S)N(Cc1ccc(C(=O)O)cc1)Cc1ccc(OC)c(OC)c1	inactive
Cc1onc(-c2c(F)cccc2Cl)c1C(=O)Nc1nnc(C(F)(F)F)s1	inactive
CC1C(c2ccc3c(c2)OCO3)c2cc3c(cc2OC1N1CCOCC1)OCO3 (stereo unspecified)	inactive
COC(=O)c1ccc(OC(=O)c2ccc(OC)cc2)c(OC)c1	inactive
Oc1cc(O)cc(/C=C/c2ccc(O)c(O)c2)c1	inactive
